From PubChem BioAssay
ASK1 primary = ASK1 kinase inhibitors, primary screen, biochemical, AlphaScreen. inhibition, % at 7.44 µM. AlphaScreen MKK6 phosphorylation by ASK1, luminescence. 22,000 tested, 0.99% active. Mitogen-activated protein kinase kinase kinase 5 (Homo sapiens), Q99683; in the data active = inhibition above about 35%
Target sequence (Q99683 whole entry, looked up): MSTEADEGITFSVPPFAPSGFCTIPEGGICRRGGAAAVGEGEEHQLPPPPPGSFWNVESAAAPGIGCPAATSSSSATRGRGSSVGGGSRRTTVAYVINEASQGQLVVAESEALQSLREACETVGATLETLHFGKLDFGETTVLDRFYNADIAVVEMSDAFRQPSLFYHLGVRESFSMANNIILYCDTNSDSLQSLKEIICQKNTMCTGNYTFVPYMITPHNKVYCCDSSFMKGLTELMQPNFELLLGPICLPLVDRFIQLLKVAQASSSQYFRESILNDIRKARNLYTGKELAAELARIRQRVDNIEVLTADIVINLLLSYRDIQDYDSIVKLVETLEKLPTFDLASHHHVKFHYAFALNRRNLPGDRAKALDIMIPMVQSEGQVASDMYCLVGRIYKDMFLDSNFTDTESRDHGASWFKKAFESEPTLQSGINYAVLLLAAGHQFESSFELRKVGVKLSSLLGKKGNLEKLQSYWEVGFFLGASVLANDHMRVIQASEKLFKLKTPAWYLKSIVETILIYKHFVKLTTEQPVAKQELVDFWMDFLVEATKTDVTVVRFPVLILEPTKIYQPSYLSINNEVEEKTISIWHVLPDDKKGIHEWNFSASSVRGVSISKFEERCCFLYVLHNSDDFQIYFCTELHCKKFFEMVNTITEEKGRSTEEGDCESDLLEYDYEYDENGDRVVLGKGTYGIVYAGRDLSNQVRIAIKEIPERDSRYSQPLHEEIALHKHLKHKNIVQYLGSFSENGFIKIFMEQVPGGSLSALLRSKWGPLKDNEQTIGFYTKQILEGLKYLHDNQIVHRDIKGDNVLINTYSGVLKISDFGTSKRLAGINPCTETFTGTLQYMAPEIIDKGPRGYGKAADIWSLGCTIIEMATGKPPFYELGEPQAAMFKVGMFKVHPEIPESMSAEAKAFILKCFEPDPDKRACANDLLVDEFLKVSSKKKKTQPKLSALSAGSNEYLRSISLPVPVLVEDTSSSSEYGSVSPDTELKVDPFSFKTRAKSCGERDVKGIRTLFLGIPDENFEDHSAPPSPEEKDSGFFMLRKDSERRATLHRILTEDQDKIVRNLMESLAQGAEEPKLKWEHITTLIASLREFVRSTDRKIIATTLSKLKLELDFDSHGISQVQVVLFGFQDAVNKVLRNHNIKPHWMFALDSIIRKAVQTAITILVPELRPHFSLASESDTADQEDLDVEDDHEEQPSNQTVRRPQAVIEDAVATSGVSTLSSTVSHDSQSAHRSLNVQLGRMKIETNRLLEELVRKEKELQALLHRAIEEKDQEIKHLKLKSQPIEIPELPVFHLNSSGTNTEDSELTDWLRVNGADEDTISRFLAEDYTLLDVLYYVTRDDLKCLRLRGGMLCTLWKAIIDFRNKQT
ULK1 primary = ULK1 kinase inhibitors, primary screen, biochemical, AlphaScreen | AlphaScreen Atg13 phosphorylation by ULK1, luminescence | inhibition, % at 5.96 µM | 30,000 tested, 1.9% active | AID 1259251, 2017; in the data active = inhibition above about 43%
TruHits interf = AlphaScreen signal interference by compounds, dose response, artefact control for ASK1 inhibitor project, biochemical, TruHits beads; shares compounds with ASK1 primary; signal interference counterscreen; IC50, µM; 220 tested, 20% active;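 active = IC50 of 10 µM or lower in the counterscreen; inactive = IC50 above 10 µM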;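 also: loss of AlphaScreen light from TruHits beads alone with no ASK1 enzyme present; potency of signal reduction so a low IC50 flags an assay artifact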
Hits are given with their value; . = inactive; / = not tested or not shown; ! = a repeat was not active. Hits are enriched below; roughly 2.5% of the tested compounds scored in any of these assays.

SMILES	ASK1 primary	ULK1 primary	TruHits interf
FC(F)(F)c1ccc(Cn2cnc3c(NC4CCN(Cc5ccccc5)CC4)nc(Nc4ccc(N5CCOCC5)cc4)nc32)cc1	39.9	.	.
Fc1cc(-c2ccnc(Nc3ccc(-n4ccnn4)cc3)n2)cc(N2CCOCC2)c1	.	.	/
COc1cc2nc(Nc3cc(OC)c(OC)c(OC)c3)nc(NC3CC3)c2cc1OC	.	.	/
Oc1ccc(CCNc2nc(Nc3ccccc3)nc3c2ncn3-c2ccccc2)cc1	.	.	/
O=C(Nc1ccc(Oc2ccccc2)cc1)c1cc(N2CCc3ccccc3C2)nc2ccccc12	.	.	/
O=C1NC(=O)C(=Cc2cn(Cc3ccc(F)cc3)c3ccccc23)C(=O)N1	/	.	/
c1ccc(CCn2nc(-c3ccnc(Nc4ccc(N5CCOCC5)cc4)c3)cc2Nc2ccccc2)cc1	56	.	.
c1cc(-n2cnc3c(Nc4ccc5c(c4)OCO5)nc(Nc4ccc(N5CCOCC5)cc4)nc32)cs1	50	.	.
O=CC1CCN(Cc2ccccc2)CC1	/	.	/
CC(C)n1cnc2c(NC3CCN(Cc4ccccc4)CC3)nc(Nc3cccc(N(C)C)c3)nc21	36	.	.
c1cc(-n2cnc3c(Nc4ccc5c(c4)OCO5)nc(N4CCN(Cc5ccc6c(c5)OCO6)CC4)nc32)cs1	36	.	.
N#Cc1cc(-c2ccnc(Nc3cccc(N)c3)n2)ccc1N1CCCC1	.	.	/
COc1cc2nc(Nc3cccc(N(C)C)c3)nc(Nc3ccc(N4CCOCC4)cc3)c2cc1OC	55.7	.	6.42
Cc1cc(Nc2nccc(-c3cc(C#N)cc(N4CCOCC4)c3)n2)ccc1N1CCOCC1	.	.	/
CCN(CC)c1nc(NCCN2CCOCC2)nc(Nc2ccc(-n3ccnc3)cc2)n1	.	.	/
COc1cc(NC(=O)c2cccc(-n3cc(NC(=O)Nc4c(C)cccc4Cl)cn3)c2)cc(OC)c1OC	40	.	.
C[C@@H]1C[C@H]2[C@@H]3C[C@H](F)C4=CC(=O)C(Cl)=CC4(C)[C@@]3(F)[C@@H](O)CC2(C)[C@@]1(O)C(=O)CO (stereo not given in full)	/	.	/
Fc1cc(-c2ccnc(Nc3ccc(-n4cnc(N5CCOCC5)n4)cc3)n2)cc(N2CCOCC2)c1	.	.	/
O=C(Nc1ccc2c(c1)OCO2)c1cc(Nc2ccc(N3CCOCC3)cc2)nc2ccccc12	.	.	/
CO/N=C(\C(=O)O)c1csc(NC(=O)CCl)n1	/	.	/
CC(C)n1cnc2c(NCc3nc4ccccc4[nH]3)nc(Nc3ccccn3)nc21	.	.	/
Cc1ncn(-c2ccc(Nc3nccc(-c4cc(F)cc(-c5cn[nH]c5C)c4)n3)cc2)n1	48.1	.	.
COc1ccc2c(c1)C[C@H](C(=O)Nc1ccc(-c3cn[nH]c3)cc1OCCN(C)C)CO2	.	.	/
COc1cc2nc(Nc3ccc(N4CCOCC4)cc3)nc(NC3CC3)c2cc1OC	42.6	.	.
Cc1[nH]ncc1-c1cc(F)cc(-c2ccnc(Nc3ccc(-n4cnc(C(F)(F)F)n4)cc3)n2)c1	.	.	/
SMILES	ASK1 primary	ULK1 primary	TruHits interf
c1ccc(Nc2ccnn2-c2ccnc(Nc3ccc(N4CCOCC4)cc3)c2)cc1	.	.	/
FC(F)(F)c1ccc(Cn2cnc3c(Nc4ccc(N5CCOCC5)cc4)nc(N4CCN(Cc5ccc6c(c5)OCO6)CC4)nc32)cc1	48	.	.
O=C(NCc1cccc(C(F)(F)F)c1)c1csc(N2CCCC2CO)n1 (stereo not given)	.	.	/
COc1cc2nc(Nc3cccc(N(C)C)c3)nc(NCc3cccc(C(F)(F)F)c3)c2cc1OC	38	.	.
COc1ccc(-c2ncn(-c3ccc(Nc4nccc(-c5cc(C#N)cc(N6CCNCC6)c5)n4)cc3)n2)cn1	45	.	.
COc1cc2nc(N3CCOCC3)nc(Nc3ccc(N4CCOCC4)cc3)c2cc1OC	.	.	/
COc1cc(Nc2nc(-c3ccc(C(=O)NC4CC4)cc3)nc3c2ncn3C2CCCCC2)cc(OC)c1OC	.	.	/
FC(F)(F)c1ccc(Cn2cnc3c(NCc4cccc(C(F)(F)F)c4)nc(Nc4ccc5ncccc5c4)nc32)cc1	40	.	.
COc1ccc2c(c1)CC(C(=O)Nc1ccc(-c3cn[nH]c3)cc1OCCN(Cc1ccccc1)Cc1ccccc1)CO2 (stereo not given)	41.3	.	.
CCCCCCCCCCCCCCCC(=O)OC[C@H](O)[C@H]1OC(=O)C(=O)C1O (stereo not given in full)	/	.	/
O=C(NCc1cccc(C(F)(F)F)c1)c1cc(NC2CCN(Cc3ccccc3)CC2)nc2ccccc12	.	.	/
Cn1nccc1Nc1nc(NCCCN2CCCC2=O)c2[nH]cnc2n1	.	.	/
Cc1ncn(-c2ccc(Nc3nccc(-c4ccc(C#N)c(N5CCCC(O)C5)c4)n3)cc2)n1 (stereo not given)	.	.	/
c1cnn(Cc2ccc(Nc3nccc(-c4cncc(N5CCOCC5)c4)n3)cc2)c1	.	.	/
Cc1nc(C)n(-c2ccc(Nc3nccc(-c4cccc(-n5cncn5)c4)n3)cc2)n1	48	.	.
COc1cc(Nc2nc(NCc3cccnc3)nc3nc[nH]c23)cc(OC)c1OC	.	.	/
FC(F)(F)c1ccc(Cn2cnc3c(NCc4cccc(C(F)(F)F)c4)nc(Nc4ccccc4)nc32)cc1	.	.	/
CN(C)c1cccc(Nc2nccc(NCc3cccc(C(F)(F)F)c3)n2)c1	43	.	.
Cc1cncc2c(S(=O)(=O)N3CCCN(C(=O)CN)C[C@@H]3C)cccc12	.	.	/
O=S(c1cc(Cl)cc(Cl)c1O)c1cc(Cl)cc(Cl)c1O	/	.	/
COc1ccccc1/C=N/NC(=O)c1[nH]ncc1I	/	.	/
COc1cc2nc(Nc3ccc(N4CCOCC4)cc3)nc(Nc3cc(OC)c(OC)c(OC)c3)c2cc1OC	52.9	.	7.74
Cc1sc2c(c1C)C(=O)NC(c1ccc(Br)cc1)N2 (stereo not given)	/	.	/
COc1cc2nc(Nc3cccc(N(C)C)c3)nc(Nc3ccc(NC(C)=O)cc3)c2cc1OC	55	.	8.7
Cc1cc(NCc2cccc(C(F)(F)F)c2)nc(Nc2ccccn2)n1	.	.	/
SMILES	ASK1 primary	ULK1 primary	TruHits interf
c1cc(-n2cnc3c(NC4CC4)nc(Nc4ccc(N5CCOCC5)cc4)nc32)cs1	43	.	.
Fc1ccc(-c2c(-c3ccnc(Nc4ccc(N5CCOCC5)cc4)c3)noc2NCc2ccccc2)cc1	37	.	.
CCCNc1ccnc(Nc2cccc(N(C)C)c2)n1	.	.	/
c1ccc(CN2CCC(Nc3nc(N4CCN(Cc5ccc6c(c5)OCO6)CC4)nc4c3ncn4C3CCCCC3)CC2)cc1	36	.	8.7
Cc1cncc2c(S(=O)(=O)N3CC[C@H](NC(=O)C(O)c4ccc(Br)cc4)C3)cccc12 (stereo not given in full)	.	.	/
CC(C)(C)OC(=O)N[C@@H]1CCN(C(=O)c2cnccc2Nc2ccc(Cl)c(F)c2)C1	.	.	/
COc1cccc(CNC(=O)Nc2ccc(-c3ncnc4[nH]ccc34)cc2)c1	.	.	/
O=C(Cc1ccccc1)c1cc2cc(-c3ccncc3)ccc2[nH]1	.	.	/
O=C(NCCO)C1CCN(c2ccc(N3CCCC3CO)nn2)CC1 (stereo not given)	.	.	/
COc1cc(Nc2cc(Nc3ccc(-n4ccnc4)cc3)ncn2)cc(OC)c1OC	.	.	/
c1cc(-n2cnc(N3CCOCC3)n2)ccc1Nc1ncc2ccc(-c3cn[nH]n3)cc2n1	49	59	.
Cc1ccc(OCC(=O)n2nc(C)c(S(=O)(=O)N3CCC(C)CC3)c2C)cc1	/	.	/
CC(C)n1cnc2c(NCc3cccc(C(F)(F)F)c3)nc(Nc3ccc(N4CCOCC4)cc3)nc21	54.6!	.	6.4
COC(=O)[C@@H](N)Cc1ccc(O)c(O)c1	/	.	/
